The source of these data is ChEMBL document CHEMBL1961873, “Compounds: GSK PKIS; Assays: Nanosyn kinase panel” (2012).

Assay [1] addresses Casein kinase I isoform gamma-2 (Homo sapiens) (UniProt P78368). The settings on record: at 1 µM.
Assay [2] has as its target Casein kinase I isoform gamma-3 (Homo sapiens) (UniProt Q9Y6M4). Conditions: at 0.1 µM.
The target is the same in assay [3]. Conditions: at 1 µM.
In assay [4] the target is Cyclin-dependent kinase 1 (Homo sapiens) (UniProt P06493). The settings on record: at 0.1 µM.
Assay [5] has the same target. The settings on record: at 1 µM.
In assay [6] the target is Cyclin-dependent kinase 2 (Homo sapiens) (UniProt P24941). Conditions: at 0.1 µM.
For assay [7] the target is unchanged. The settings on record: at 1 µM.
The target is the same in assay [8]. Conditions: at 0.1 µM. This is another data set of the same source.
The target is the same in assay [9]. The settings on record: at 1 µM. This is another data set of the same source.
For assay [10], the target named is T1, CDK3/Cyclin E (Homo sapiens) (UniProt P24864+Q00526). Conditions: at 0.1 µM.
The target of assay [11] is T1, CDK3/Cyclin E (Homo sapiens). Conditions: at 1 µM.
Assay [12] addresses Cyclin-dependent kinase 4 (Homo sapiens) (UniProt P11802). Conditions: at 0.1 µM.
Assay [13] shares this target. Conditions: at 1 µM.
The target in assay [14] is Cyclin-dependent kinase 5 (Homo sapiens) (UniProt Q00535). Conditions: at 0.1 µM.
Assay [15] has the same target. The settings on record: at 1 µM.
The target of assay [16] is Cyclin-dependent kinase 6 (Homo sapiens) (UniProt Q00534). The settings on record: at 0.1 µM.
Assay [17] has the same target. Conditions: at 1 µM.
The target of assay [18] is Dual specificity protein kinase CLK2 (Homo sapiens) (UniProt P49760). The settings on record: at 0.1 µM.
Assay [19] shares this target. The settings on record: at 1 µM.
Assay [20] addresses Dual specificity protein kinase CLK3 (Homo sapiens) (UniProt P49761). The settings on record: at 0.1 µM.

Dual specificity protein kinase CLK3 (Homo sapiens), sequence (P49761 whole entry, looked up): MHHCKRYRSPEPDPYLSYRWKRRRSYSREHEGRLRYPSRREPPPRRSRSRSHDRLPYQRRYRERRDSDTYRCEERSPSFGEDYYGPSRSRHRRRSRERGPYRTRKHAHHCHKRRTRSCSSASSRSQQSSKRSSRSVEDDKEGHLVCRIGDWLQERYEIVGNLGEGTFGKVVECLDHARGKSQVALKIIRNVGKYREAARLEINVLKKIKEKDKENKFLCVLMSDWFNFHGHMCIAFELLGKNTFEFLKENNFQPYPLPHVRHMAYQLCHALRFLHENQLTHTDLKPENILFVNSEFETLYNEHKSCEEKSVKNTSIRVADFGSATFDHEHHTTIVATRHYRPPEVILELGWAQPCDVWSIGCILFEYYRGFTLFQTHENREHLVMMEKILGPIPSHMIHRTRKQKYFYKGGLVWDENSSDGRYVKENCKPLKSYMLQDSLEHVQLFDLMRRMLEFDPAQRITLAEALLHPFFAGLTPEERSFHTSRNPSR
Dual specificity protein kinase CLK2 (Homo sapiens), sequence (P49760 whole entry, looked up): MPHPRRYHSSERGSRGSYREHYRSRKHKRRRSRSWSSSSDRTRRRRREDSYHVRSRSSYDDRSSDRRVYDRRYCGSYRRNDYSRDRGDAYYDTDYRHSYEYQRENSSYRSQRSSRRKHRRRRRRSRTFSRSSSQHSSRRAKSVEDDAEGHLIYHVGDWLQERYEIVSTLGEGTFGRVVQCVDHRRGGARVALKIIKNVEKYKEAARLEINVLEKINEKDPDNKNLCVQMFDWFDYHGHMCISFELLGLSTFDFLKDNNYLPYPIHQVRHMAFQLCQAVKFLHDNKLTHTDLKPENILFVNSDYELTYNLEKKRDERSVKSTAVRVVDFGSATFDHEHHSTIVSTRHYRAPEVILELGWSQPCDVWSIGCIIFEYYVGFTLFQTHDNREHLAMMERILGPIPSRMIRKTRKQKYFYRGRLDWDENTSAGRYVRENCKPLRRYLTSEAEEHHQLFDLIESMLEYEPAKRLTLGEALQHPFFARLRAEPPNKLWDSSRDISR
Casein kinase I isoform gamma-3 (Homo sapiens), sequence (Q9Y6M4 whole entry, looked up, canonical isoform): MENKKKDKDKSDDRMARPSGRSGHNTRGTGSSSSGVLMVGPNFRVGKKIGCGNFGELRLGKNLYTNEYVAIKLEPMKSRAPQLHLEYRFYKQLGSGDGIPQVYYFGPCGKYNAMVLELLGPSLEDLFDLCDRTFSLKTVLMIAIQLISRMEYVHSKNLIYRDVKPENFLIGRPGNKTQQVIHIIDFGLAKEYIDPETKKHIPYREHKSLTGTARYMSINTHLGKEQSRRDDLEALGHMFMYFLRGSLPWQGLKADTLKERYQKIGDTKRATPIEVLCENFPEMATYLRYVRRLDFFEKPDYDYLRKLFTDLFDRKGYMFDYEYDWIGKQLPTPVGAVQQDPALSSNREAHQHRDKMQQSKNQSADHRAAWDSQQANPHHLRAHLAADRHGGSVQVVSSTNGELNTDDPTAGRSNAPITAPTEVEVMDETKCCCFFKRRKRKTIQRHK
Cyclin-dependent kinase 4 (Homo sapiens), sequence (P11802 whole entry): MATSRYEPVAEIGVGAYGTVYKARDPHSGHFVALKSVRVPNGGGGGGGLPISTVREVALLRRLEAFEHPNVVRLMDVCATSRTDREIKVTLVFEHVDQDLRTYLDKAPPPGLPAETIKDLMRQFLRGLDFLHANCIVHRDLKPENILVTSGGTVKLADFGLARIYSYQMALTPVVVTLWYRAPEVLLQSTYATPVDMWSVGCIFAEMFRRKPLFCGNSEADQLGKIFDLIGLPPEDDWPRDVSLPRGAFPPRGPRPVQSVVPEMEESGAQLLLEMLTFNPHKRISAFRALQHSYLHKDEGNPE
Cyclin-dependent kinase 1 (Homo sapiens), sequence (P06493 whole entry, looked up): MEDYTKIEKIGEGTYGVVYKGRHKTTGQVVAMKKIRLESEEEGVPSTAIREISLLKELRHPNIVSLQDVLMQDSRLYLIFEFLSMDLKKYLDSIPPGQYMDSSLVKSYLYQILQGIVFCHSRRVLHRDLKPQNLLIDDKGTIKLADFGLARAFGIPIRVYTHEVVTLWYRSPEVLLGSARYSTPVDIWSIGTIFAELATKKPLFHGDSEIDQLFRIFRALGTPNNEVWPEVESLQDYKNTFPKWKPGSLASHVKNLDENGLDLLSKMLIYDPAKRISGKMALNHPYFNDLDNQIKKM
Cyclin-dependent kinase 5 (Homo sapiens), sequence (Q00535 whole entry, looked up): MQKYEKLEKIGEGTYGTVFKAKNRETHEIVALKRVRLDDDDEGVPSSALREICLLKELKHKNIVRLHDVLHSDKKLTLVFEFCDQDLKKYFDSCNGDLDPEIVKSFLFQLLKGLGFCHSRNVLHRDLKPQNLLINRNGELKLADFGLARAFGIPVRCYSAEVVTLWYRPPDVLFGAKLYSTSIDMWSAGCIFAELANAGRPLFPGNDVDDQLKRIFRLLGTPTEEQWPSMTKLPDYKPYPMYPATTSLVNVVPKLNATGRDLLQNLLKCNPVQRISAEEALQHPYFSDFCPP
Cyclin-dependent kinase 6 (Homo sapiens), sequence (Q00534 whole entry): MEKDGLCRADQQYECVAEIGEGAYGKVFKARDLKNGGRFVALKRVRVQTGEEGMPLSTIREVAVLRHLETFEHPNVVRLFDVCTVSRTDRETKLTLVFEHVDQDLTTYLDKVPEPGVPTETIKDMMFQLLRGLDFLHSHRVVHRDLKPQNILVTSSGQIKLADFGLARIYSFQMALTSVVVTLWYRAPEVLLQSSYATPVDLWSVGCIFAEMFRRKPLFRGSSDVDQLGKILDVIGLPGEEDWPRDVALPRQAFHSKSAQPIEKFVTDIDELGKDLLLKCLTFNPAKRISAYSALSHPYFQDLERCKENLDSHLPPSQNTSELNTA
Casein kinase I isoform gamma-2 (Homo sapiens), sequence (P78368 whole entry, looked up, canonical isoform): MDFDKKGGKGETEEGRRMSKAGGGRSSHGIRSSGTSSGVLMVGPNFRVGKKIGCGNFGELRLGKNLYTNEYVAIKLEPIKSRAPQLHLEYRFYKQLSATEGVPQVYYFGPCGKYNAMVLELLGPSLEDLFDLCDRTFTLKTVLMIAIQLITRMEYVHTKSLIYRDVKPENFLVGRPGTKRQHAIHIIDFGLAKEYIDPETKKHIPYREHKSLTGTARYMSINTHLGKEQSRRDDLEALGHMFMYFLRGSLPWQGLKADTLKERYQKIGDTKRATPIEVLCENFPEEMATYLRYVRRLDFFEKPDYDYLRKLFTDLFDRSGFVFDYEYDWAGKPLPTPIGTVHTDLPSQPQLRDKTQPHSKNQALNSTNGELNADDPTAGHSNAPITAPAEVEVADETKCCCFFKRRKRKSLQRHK
T1 sequence (P24864 whole entry, looked up): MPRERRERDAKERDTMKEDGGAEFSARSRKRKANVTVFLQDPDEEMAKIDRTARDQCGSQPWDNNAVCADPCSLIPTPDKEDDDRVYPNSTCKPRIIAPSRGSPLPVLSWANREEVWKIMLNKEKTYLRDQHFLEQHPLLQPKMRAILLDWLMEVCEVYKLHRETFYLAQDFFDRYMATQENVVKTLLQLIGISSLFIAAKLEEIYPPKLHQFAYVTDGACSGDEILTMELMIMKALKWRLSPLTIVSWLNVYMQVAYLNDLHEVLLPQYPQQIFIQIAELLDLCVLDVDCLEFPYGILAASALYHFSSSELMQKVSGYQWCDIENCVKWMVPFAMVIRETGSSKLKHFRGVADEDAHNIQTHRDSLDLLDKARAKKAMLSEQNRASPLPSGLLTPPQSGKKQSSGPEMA
T1 sequence (Q00526 whole entry, looked up): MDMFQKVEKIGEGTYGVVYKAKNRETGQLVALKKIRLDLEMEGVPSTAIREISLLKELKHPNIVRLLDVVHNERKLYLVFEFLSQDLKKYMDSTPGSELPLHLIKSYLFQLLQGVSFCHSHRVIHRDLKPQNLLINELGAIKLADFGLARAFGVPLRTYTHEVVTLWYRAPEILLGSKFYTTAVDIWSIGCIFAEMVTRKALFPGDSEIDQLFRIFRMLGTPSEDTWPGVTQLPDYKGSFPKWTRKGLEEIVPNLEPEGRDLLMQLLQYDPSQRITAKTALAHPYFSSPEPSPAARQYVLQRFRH

For `CN1CCC(n2cnc(-c3ccc(F)cc3)c2-c2ccnc(N)n2)CC1`, the inhibition is 4.69% in assay [1]; 0.53% in assay [2]; 10.3% in assay [3]; 0.23% in assay [4]; 2% in assay [5]; 0.76% in assay [6]. The inhibition was 1.07% in assay [7]; 1.45% in assay [8]; 2.89% in assay [9]; 1.57% in assay [10]; -0.17% in assay [11]; 0.29% in assay [12]. Moreover, the inhibition in [13] was 1.34%; in [14], 0.36%; in [15] it was 1.02%; in [16] it was 1.87%; in assay [17], 0.65%; in assay [18] it was 2.8%. In addition, the inhibition in assay [19] is 13.8%; in assay [20], 0.99%.

In the case of `O=C(O[C@H]1CN[C@H](C#Cc2cc3ncnc(Nc4ccc(Cc5ccccc5)cc4)c3s2)C1)N1CCOCC1`, the inhibition in assay [1] worked out at 2.93%; in assay [2], 2.83%; in assay [3] it was 0.75%; in [4], 0.31%; in [5] it was 1.96%; in [6], 0.69%. The inhibition was 0.19% in assay [7]; 1.15% in assay [8]; 1.72% in assay [9]; -2.04% in [10]; -1.05% in assay [11]; 0.77% in assay [12]. Also, the inhibition was 1.9% in [13]; 0.05% in [14]; 1.12% in assay [15]; -3.24% in [16]; -1.41% in [17]; 0.36% in assay [18]. For the same compound, the inhibition in assay [19] was -0.46%; in [20], 0.27%.

In the case of `c1cc(-c2cnn3nc(N4CCOCC4)ccc23)nc(NC2CC2)n1`, the inhibition in [1] came out at 10.4%; in [2], 2.89%; in assay [3], 8.91%; in [4], 2.3%; in [5], 21.7%; in assay [6], 6.45%. The inhibition in assay [7] was found to be 50.7%; in assay [8], 9.31%; in [9] it was 43.2%; in assay [10], 2.41%; in assay [11], 17.4%; in assay [12], 15%. Moreover, the inhibition in [13] amounted to 57.8%; in assay [14], 2.71%; in [15] it was 23.3%; in assay [16] it was 11.8%; in assay [17] it was 30.7%; in assay [18] it was 9.32%. In addition, the inhibition in assay [19] was found to be 52%; in assay [20], 1.88%.

As to `[O-][S+]1CCN(Cc2ccc(-c3ccc4ncnc(Nc5ccc(OCc6cccc(F)c6)c(Cl)c5)c4c3)o2)CC1`, the inhibition in [1] is 5.36%; in [2] it was 4.15%; in assay [3], 2.36%; in assay [4], 2.01%; in [5], -1.04%; in [6], 3.62%. Further, the inhibition is 4.32% in [7]; 5.35% in assay [8]; 6.57% in assay [9]; 0.55% in assay [10]; -2.03% in assay [11]; 3.89% in assay [12]. For the same compound, the inhibition in assay [13] is 6.99%; in [14], 4%; in [15], 3.88%; in assay [16], 0.87%; in assay [17], 3.99%; in assay [18], 1.02%. Besides, the inhibition was -0.02% in [19] and 1.18% in [20].

For `COc1cc(N2CCN(C(C)C)CC2)ccc1Nc1nc(Nc2ccc(F)cc2C(N)=O)c2cc[nH]c2n1`, the inhibition in assay [1] worked out at 40.8%; in assay [2], 14.7%; in [3], 59%; in assay [4], 1.39%; in assay [5], 1.85%; in assay [6], 2.71%. Also, the inhibition in assay [7] was 0.03%; in assay [8] it was 0.79%; in assay [9] it was 0.42%; in assay [10], -2.54%; in assay [11], 0.34%; in assay [12] it was 1.59%. Besides, the inhibition was 5.82% in assay [13]; 0.74% in assay [14]; 0.58% in assay [15]; -2.83% in assay [16]; 2.77% in assay [17]; 37.3% in assay [18]. Also, the results for the inhibition in assay [19] and in assay [20] were 88.4% and 1.64%, respectively.

In the case of `COc1ccc(-c2oc3ncnc(N)c3c2-c2ccc(NC(=O)Nc3cc(C(F)(F)F)ccc3F)cc2)cc1`, the inhibition in assay [1] came to 1.65%; in [2] it was 0.82%; in [3], 3.84%; in [4], 0.92%; in [5], 7.71%; in assay [6], 1.73%. Also, the inhibition in assay [7] stood at 28.1%; in assay [8] it was 4.28%; in [9] it was 28.8%; in assay [10] it was 4.83%; in assay [11], 42.4%; in [12], 3.09%. In addition, the inhibition in [13] came out at 5.04%; in [14], 1.02%; in [15], 4.32%; in assay [16], 3.24%; in [17], 3.67%; in assay [18], 3.66%. Moreover, the inhibition in assay [19] worked out at 26.6%; in assay [20], 1.97%.

In the case of `COc1cccc(-n2ncc3c(N/N=C/c4ccc(F)cc4)ncnc32)c1`, the inhibition in assay [1] came to 4.65%; in [2] it was 3.39%; in [3], 3.4%; in [4], 9.55%; in [5] it was 35.5%; in assay [6], 10.1%. Moreover, the inhibition in assay [7] was found to be 48.5%; in assay [8], 5.86%; in assay [9] it was 15.5%; in [10], 3.62%; in assay [11], 4.95%; in assay [12], 6.67%. Besides, the inhibition in assay [13] came to 17.3%; in [14], 9.38%; in assay [15], 32.8%; in [16] it was 7.13%; in assay [17], 16.8%; in assay [18] it was 2.52%. The inhibition in [19] worked out at 4.42%; in [20], 3.03%.

For `COC(=O)Nc1nc2ccc(S(=O)(=O)c3ccc(NC(=O)Nc4cc(C(F)(F)F)ccc4F)cc3)cc2[nH]1`, the inhibition in [1] came to 2.81%; in assay [2], 2.17%; in assay [3], 2.25%; in assay [4] it was 0.69%; in [5], 2.29%; in assay [6], 1.37%. Besides, the inhibition is 4.57% in assay [7]; 3.44% in assay [8]; 3.85% in assay [9]; 3.5% in [10]; -2.43% in assay [11]; 2.72% in assay [12]. Also, the inhibition is 4.04% in assay [13]; 1.61% in assay [14]; 2.38% in assay [15]; 0.21% in [16]; 2.9% in [17]; 0.38% in [18]. Further, the inhibition in assay [19] turned out to be 1.96%; in [20], 0.87%.

For `Cc1ccc2c(-c3ccnc(Nc4ccccc4)n3)c(-c3ccc(F)cc3)nn2n1`, the inhibition was 36.6% in [1]; 7.8% in assay [2]; 51.5% in assay [3]; -0.23% in [4]; 1.56% in assay [5]; 2.27% in [6]. Further, the inhibition came to 0.79% in [7]; 2.35% in assay [8]; 5.57% in assay [9]; 2.45% in assay [10]; 2.55% in assay [11]; 6.51% in [12]. Also, the inhibition was found to be 6.75% in assay [13]; 0.32% in assay [14]; 2.21% in assay [15]; 3.66% in assay [16]; 5.2% in assay [17]; 2.31% in assay [18]. Also, the figures for the inhibition in assay [19] and in assay [20] were 2.23% and 1.04%, respectively.

As to `CC1=C(C(=O)Nc2cc(Cl)c3[nH]ncc3c2)C(c2ccc(C(F)(F)F)cc2)CC(=O)N1` (stereo not given), the inhibition is 3.61% in assay [1]; 1.59% in [2]; 2.92% in [3]; -0.73% in assay [4]; 1.81% in assay [5]; -0.94% in assay [6]. Also, the inhibition is 9.38% in assay [7]; 2.4% in assay [8]; 7.57% in [9]; 2.08% in assay [10]; 0.3% in [11]; 2.42% in [12]. For the same compound, the inhibition in assay [13] is 3.48%; in assay [14], 0.48%; in assay [15], 1.62%; in assay [16], -4.7%; in assay [17], -0.24%; in assay [18] it was 1.17%. The values for the inhibition in assay [19] and in [20] were 4.84% and 1.15%, respectively.

Take `CC(C)COC(=O)c1ccc2c(c1)/C(=C/Nc1ccc(S(N)(=O)=O)cc1)C(=O)N2`: the inhibition in [1] is 14.2%; in assay [2], -3.31%; in assay [3], 20.6%; in [4] it was 36.9%; in assay [5] it was 75.5%; in [6], 82%. Further, the inhibition in assay [7] was 86.6%; in [8], 66.2%; in assay [9] it was 82.7%; in assay [10], 43.8%; in assay [11], 90.8%; in assay [12] it was 24.7%. Besides, the inhibition in assay [13] stood at 66.7%; in assay [14] it was 49.8%; in assay [15] it was 79.6%; in [16], 21.5%; in assay [17], 68.6%; in assay [18] it was 19.2%. For the same compound, the inhibition was 72.2% in assay [19] and -0.32% in assay [20].

`Cc1cccc2c1NC(=O)/C2=N\Nc1ccc(S(N)(=O)=O)cc1`: the inhibition in assay [1] came to 2.46%; in assay [2], 0.83%; in assay [3] it was 1.98%; in [4], 0.2%; in [5], 2.23%; in assay [6] it was 1.45%. Further, the inhibition in [7] was found to be 3.8%; in assay [8], 2.45%; in assay [9], 3.99%; in assay [10], 2.34%; in assay [11], 2.03%; in [12] it was 3.28%. Further, the inhibition amounted to 5.14% in assay [13]; 0.68% in assay [14]; 2.95% in [15]; 5.03% in assay [16]; 10.7% in assay [17]; 1.48% in assay [18]. Also, the inhibition was determined as 2.98% in assay [19] and 1.44% in assay [20].

On to `CNC(=O)c1cncc(/C=C/c2ccccc2Cl)c1`, for which the inhibition in assay [1] was -0.77%; in [2], 0.25%; in assay [3] it was -0.89%; in assay [4], 0.47%; in assay [5], 3.2%; in assay [6] it was 0.6%. The inhibition in [7] was -0.73%; in assay [8], -0.47%; in assay [9], 0.52%; in assay [10], 0.31%; in [11] it was -0.07%; in [12], -1.43%. The inhibition in assay [13] is -0.33%; in assay [14], 0.19%; in [15] it was 2%; in assay [16], 2.81%; in assay [17] it was -1.1%; in [18], -0.38%. For the same compound, the inhibition is 0.35% in assay [19] and -0.85% in assay [20].
